Source: PubChem BioAssay (Tox21)
Several values for one entry are separate records, joined by “and”; a condition that tells them apart may be missing. Equal entries are not always repeated. Results filed as inconclusive are left out. Where a call stands in place of a potency, no number is given. Activity calls are given as the source filed them. The call rests on the fitted dose curve.
Potency means the concentration at half of the fitted maximal effect.

Experiment: qHTS assay for small molecules that induce genotoxicity in human embryonic kidney cells expressing luciferase-tagged ATAD5 - cell viability (AID 651634); further: nearly all actives have a fitted effect of over 25% in size
Conditions: HEK293T ATAD5-luc cells viability, CellTiter-Fluor, 15.5 h; series mostly up to 83.3 µM
Summary of the method: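 Here HEK293T cells with the ATAD5 luciferase reporter are incubated with test compounds for 15.5 hr, and cytotoxicity is then gauged by measuring protease activity in live cells using fluorescence.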
In the case of `Oc1cc(Cl)c(Cl)c(Cl)c1`, the Potency is reported as “inactive”.
With `CN(C)C(=S)[S-].CN(C)C(=S)[S-].[Cu+2]` the Potency was 0.836 µM (active).
With `O=C/C(Cl)=C(/Cl)C(=O)O` the Potency was “inactive”.
In the case of `O=[N+]([O-])c1cc(C(F)(F)F)c(Cl)c([N+](=O)[O-])c1Cl`, the Potency is reported as 24.3 µM (active).
With `Oc1ccc(C(=C(Cl)Cl)c2ccc(O)cc2)cc1` the Potency was “inactive”.
In the case of `CC(=O)Nc1ccc2c(c1)Cc1ccccc1-2`, the Potency is reported as “inactive”.
With `CC(=O)[O-].CC(=O)[O-].O.O.[Cd+2]` the Potency was 0.214 µM (active).
For `O=[N+]([O-])O.O=[N+]([O-])O.[Cd]`, the Potency was 1.22 µM (active).
In the case of `CCCCCCCCCCCCBr`, the Potency is reported as “inactive”.
For `Nc1ccccc1C(=O)OC/C=C/c1ccccc1`, the Potency was “inactive”.
For `Nc1ccc(Cc2ccc(N)c(Cl)c2)cc1Cl`, the Potency was “inactive”.
With `CCCSP(=O)(OCC)SCCC` the Potency was “inactive”.
For `CC(C)OC(=O)C(O)(c1ccc(Cl)cc1)c1ccc(Cl)cc1`, the Potency was “inactive”.
With `CC(=O)[O-].CC(=O)[O-].[Hg+2]` the Potency was 54.5 µM (active).
In the case of `[Cd+2].[Cl-].[Cl-]`, the Potency is reported as 1.95 µM (active) and 1.22 µM (active).
With `CC1(C)C(/C=C(\Cl)C(F)(F)F)C1C(=O)OC(C#N)c1cccc(Oc2ccccc2)c1` (stereo unspecified) the Potency was “inactive”.
